According to PubChem BioAssay AID540335 (Broad Institute, 2011):
The campaign covered roughly 1,300 compounds. About 270 (21%) were called active.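 The calls were made as follows: active = dose-dependent rise or fall in viability, either side of zero, with half-maximal concentration at or below a set limit; inconclusive = flat curve at 30 to 70% viability loss, or poor fit; inactive = flat within 30% either way, or potency beyond limit.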 A selection follows. Results with a measured potency or affinity are listed apart.

assay: A375 melanoma cell viability reduction, dose response, counter-screen for MITF modulator project, cherry-pick samples, set 2 (AID 540335); conditions: CellTiter-Glo ATP luminescence, 24 h; series mostly up to 35 µM;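 also: A375 human melanoma cells which do not depend on MITF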

Row | SMILES | outcome
1 | Cn1cccc1C(=O)NC(=O)COC(=O)c1ccc(S(C)(=O)=O)c([N+](=O)[O-])c1 | inactive
2 | CS(=O)(=O)c1ccc(C(=O)OCC(=O)NCc2cccs2)cc1[N+](=O)[O-] | inactive
3 | O=C(CCl)N1N=C(c2ccco2)CC1c1cccs1 (configuration not stated) | inactive
4 | CC(C)C(=O)N1CCN(c2ccc(NC(=O)c3ccc([N+](=O)[O-])o3)cc2Cl)CC1 | inactive
5 | CCCCC[n+]1ccn(C2=C([O-])c3ccccc3C(=O)/C2=N\S(=O)(=O)c2ccccc2)c1 | inactive
6 | O=C(Nc1ccc2c(c1)OCCO2)c1coc2ccccc2c1=O | inactive
7 | COc1cc(CN2CCC(C(=O)NCCC(C)C)CC2)ccc1OCc1ccccc1 | inactive
8 | COc1cc(CN2CCC(C(N)=O)CC2)ccc1OCc1ccccc1 | inactive
9 | CCN1CCc2c(sc(NC(=O)c3ccc(S(=O)(=O)N4CCCC4)cc3)c2C(=O)NC)C1 | inactive
10 | Cc1ccc(NC(=O)c2cc(N3C(=O)C=CC3=O)ccc2N2CCOCC2)cc1 | inactive
11 | O=C(Nc1ccc(S(=O)(=O)NC2=NCCCCC2)cc1)c1ccc([N+](=O)[O-])s1 | inactive
12 | Cc1ccc2sc(N(CCCN(C)C)C(=O)c3ccc(S(=O)(=O)N(C)C4CCCCC4)cc3)nc2c1C | inactive
13 | Cc1ccc2nc(NC(=O)CCCC(=O)O)sc2c1 | inactive
14 | COc1ccc(S(=O)(=O)N2CCCCC2)cc1NC(=O)c1ccc([N+](=O)[O-])o1 | inactive
15 | Cn1c(SCC(=O)N/N=C/c2ccc([N+](=O)[O-])s2)nnc1-c1ccccc1 | inactive
16 | CC(=O)OCCCNc1cc(Sc2ccc(Cl)cc2)c2nonc2c1[N+](=O)[O-] | inactive
17 | CCN1CCCC1CNC(=O)c1ccc2c(c1)NC(=O)/C(=C\c1ccc(OC)c(OC)c1)S2 (configuration not stated) | inactive
18 | CCN1CCCC1CNC(=O)c1ccc2c(c1)NC(=O)/C(=C\c1ccc(C)cc1)S2 (configuration not stated) | inactive
19 | COc1cccc(/C=C2/Sc3ccc(C(=O)NCCN4CCCC4)cc3NC2=O)c1 | inactive
20 | O=C1Nc2cc(C(=O)NCCN3CCCCCC3)ccc2S/C1=C\c1ccccc1 | inactive
21 | COC(=O)[C@@H]1C[C@]2(OC(=O)c3ccccc3)C=CC(=O)C[C@@H]2N1C(=O)OCc1ccccc1 | inactive
22 | COc1ccccc1NS(=O)(=O)c1cccc(C(=O)N/N=C/c2ccc([N+](=O)[O-])o2)c1 | inactive
23 | Cc1ccccc1OCC(=O)N/N=C/c1ccc([N+](=O)[O-])o1 | inactive
24 | O=C(COc1ccccc1)N/N=C/c1ccc([N+](=O)[O-])o1 | inactive
25 | C=Cc1ncc(OC)c2c1[nH]c1ccccc12 | inactive
26 | O=[N+]([O-])c1cccc2c(N3CCCC3)ccnc12 | inactive

Row | SMILES | outcome
27 | CCN1CCN(c2ccc(NC(=O)c3ccc([N+](=O)[O-])o3)cc2Cl)CC1 | inactive
28 | O=C(C[n+]1cccc2ccccc21)c1ccc([N+](=O)[O-])cc1 | inactive
29 | Cc1cc(C)n(-c2ccc(C(=O)Nc3ccc(C)c(S(=O)(=O)N4CCOCC4)c3)cc2)n1 | inactive
30 | CS(=O)(=O)c1nc(-c2ccc(F)cc2)cc(C(F)(F)F)n1 | inactive
31 | CCn1c(/C=C/N(C)c2ccccc2)[n+](CC)c2ccc(Cl)cc21 | inactive
32 | CCOC(=O)c1ccc2c(c1)n(CC)c(/C=C/N(C)c1ccccc1)[n+]2CC | inactive
33 | Oc1cc(NCCN2CCOCC2)cc2cccnc12 | inactive
34 | O=C(N/N=C\c1cc(Br)ccc1O)c1ccc(S(=O)(=O)N2CCCCC2)cc1 | inactive
35 | O=C(N/N=C/c1cc(Cl)ccc1O)c1ccncc1 | inactive
36 | O=C1c2cc(F)ccc2-n2c1nc1ccccc1c2=O | inactive
37 | CCOC(=O)CSC1=NC(=O)/C(=C\c2ccc(Cl)cc2)S1 | inactive
38 | O=C(N/N=C/c1ccc(F)cc1)c1c(O)c2ccccc2[nH]c1=O | inactive
39 | O=C1/C(=C/c2ccccc2[N+](=O)[O-])COc2ccccc21 | inactive
40 | Cc1ccc(-c2cn(-c3ccc(SC(F)F)cc3)c3[n+]2CCC3)cc1 | inactive
41 | O=c1c(Cl)c2oc3ccccc3nc-2c2ccccc12 | inactive
42 | COc1cccc(-c2nnc3n2N=C(C(C)(C)C)CS3)c1 | inactive
43 | O=C(CCl)Nc1ccc(-c2ccccc2)cc1 | inactive
44 | COc1ccc(S(=O)(=O)N(C(C)=O)c2ccc(OC(C)=O)c3ccccc23)cc1[N+](=O)[O-] | inactive
45 | CS(=O)(=O)c1ccc2nc(NC(=O)c3ccccc3)sc2c1 | inactive
46 | CC1=C/C(=N\NC(=S)Nc2cccnc2)CC(C)(C)C1 | inactive
47 | O=C(CCl)Nc1cccc(-c2cnc3ccccc3n2)c1 | inactive
48 | Nc1nc2ccccc2n1/N=C/c1ccc([N+](=O)[O-])s1 | inactive
49 | CC1CN(C(=O)CCC(=O)NCCCN2CCC(Cc3ccccc3)CC2)c2cc(Cl)ccc2O1 (configuration not stated) | inactive
50 | Clc1ccc(-c2c[n+](Cc3cccc(Cl)c3)c3n2CCC3)cc1 | inactive
51 | COc1ccc(/C=C2\Sc3ccc(C(=O)NCCN4CCCCCC4)cc3N(C)C2=O)cc1 | inactive
52 | COc1ccc(C(=O)NCCSc2ccccc2C)cc1 | inactive

Row | SMILES | outcome
53 | Nc1c(N(CCC2=CCCCC2)C(=O)COc2ccc([N+](=O)[O-])cc2)c(=O)[nH]c(=O)n1Cc1ccccc1 | inactive
54 | CN1CCN(c2ccc(NC(=O)c3ccc([N+](=O)[O-])o3)cc2Cl)CC1 | inactive
55 | CN1CCN(c2ccccc2NC(=O)c2ccc([N+](=O)[O-])o2)CC1 | inactive
56 | CC(=O)SC(C[N+](=O)[O-])c1cn(C(C)=O)c2ccccc12 (configuration not stated) | inactive
57 | CC(C)(C)C(=O)Cn1ncc(Cl)c(Cl)c1=O | inactive
58 | C=C1C(=O)O[C@@]23[C@H]1CC[C@@H](C)[C@@H]2CC[C@@]1(C)O[C@@H]31 | inactive
59 | CCCC(=O)N1CCN(c2ccc(NC(=O)c3ccc([N+](=O)[O-])o3)cc2)CC1 | inactive
60 | CCN(CC)CCNC(=O)c1ccc(NC(=O)c2cccc(S(=O)(=O)N3c4ccccc4CC3C)c2)cc1 (configuration not stated) | inactive
61 | O=C(Nc1ccc(N2CCN(C(=O)c3ccc(Cl)cc3)CC2)cc1)c1ccc([N+](=O)[O-])o1 | inactive
62 | O=C(/C=C/c1ccc(Cl)c([N+](=O)[O-])c1)c1ccc(O)cc1 | inactive
63 | O=C(N/N=C/c1ccc([N+](=O)[O-])s1)c1ccccc1Br | inactive
64 | COc1cc(NC(=O)c2ccc([N+](=O)[O-])o2)ccc1NC(=O)c1cccs1 | inactive
65 | CN(C(=O)/C=C/c1ccc([N+](=O)[O-])s1)c1ccccc1 | inactive
66 | Cc1scc(C(=O)N/N=C/c2ccc([N+](=O)[O-])o2)c1C | inactive
67 | CCCCCCN1C=CC(=C2C(=O)c3ccccc3C2=O)C=C1 | inactive
68 | O=C1CN(C(=O)Cn2ncc(Cl)c(Cl)c2=O)c2ccccc2N1 | inactive
69 | Cc1ccc(C(=O)N/N=C/c2ccc([N+](=O)[O-])s2)cc1 | inactive
70 | Cc1ccc(C)c(C(=O)Cn2ncc(Cl)c(Cl)c2=O)c1 | inactive
71 | C=CCNc1nc(-c2ccccn2)nnc1-c1ccccc1 | inactive
72 | Clc1cccc(-c2nc(-c3ccccn3)no2)c1 | inactive
73 | O=C(Nc1ccc(S(=O)(=O)N2CCCCCC2)cc1)c1[nH]ncc1[N+](=O)[O-] | inactive
74 | O=C(O)c1ccc(N/N=C/c2ccc(OC(=O)c3cccc(Cl)c3)cc2)cc1 | inactive
75 | CC(C)CC(=O)NC(c1cccs1)c1ccc2cccnc2c1O (configuration not stated) | inactive
76 | O=C(CCl)Nc1ccc(Sc2ccc(NC(=O)CCl)cc2)cc1 | inactive
77 | COc1ccccc1-c1nnc(-c2ccc(C)cc2)o1 | inactive
78 | COc1ccccc1-c1nc(-c2ccc(C)nc2OC)no1 | inactive

Row | SMILES | outcome
79 | Cn1c(SC2=CS(=O)(=O)c3ccccc32)nc2ccccc21 | inactive
80 | CCN1CCc2c(sc(NC(=O)c3ccc(S(=O)(=O)N4CCCCCC4)cc3)c2C(=O)NC)C1 | inactive
81 | CC1(C)CC(NC(=O)c2ccc(Cl)c(S(=O)(=O)N(Cc3ccccc3)c3ccccc3)c2)CC(C)(C)N1 | inactive
82 | C#CC(=O)N(c1ccc(OC)cc1OC)C(C(=O)NC1CCCC1)c1cccs1 (configuration not stated) | inactive
83 | COc1ccc(C(C(=O)NC2CCCCC2)N(C(=O)CCl)c2ccc(OC)cc2)cc1 (configuration not stated) | inactive
84 | C(#Cc1ccccc1)C[N+]1(CC#Cc2cccc3ccccc23)CCCC1 | inactive
85 | CCOc1ccc2nc(C)cc(Nc3cccc([N+](=O)[O-])c3)c2c1 | inactive
86 | CC(=O)OCCNc1cc(Sc2nc3ccccc3[nH]2)c2nonc2c1[N+](=O)[O-] | inactive
87 | O=C(Nc1cc(-c2nc3ncccc3o2)ccc1Cl)c1ccc([N+](=O)[O-])o1 | inactive
88 | O=C(O)c1cccc(N/N=C/c2ccc(OC(F)(F)F)cc2)c1 | inactive
89 | O=C(Cn1ncc(Cl)c(Cl)c1=O)NCC1CCCCC1 | inactive
90 | COc1ccc(C(=O)/C=C(\C)Nc2ccc3c(c2)OCO3)cc1 | inactive
91 | O=C(CSc1ccccn1)c1ccc2c(c1)OCO2 | inactive
92 | Cc1cc(C(=O)CN2C(=O)c3ccccc3S2(=O)=O)c(C)n1-c1ccccc1 | inactive
93 | Cc1cccnc1NC(=O)NC(=O)c1ccc(C(C)(C)C)s1 | inactive
94 | COc1ccc(CCn2c(=S)[nH]c3cc(C(=O)NCc4ccco4)ccc3c2=O)cc1OC | inactive
95 | Cc1cc(C)c2sc(N(CCCN(C)C)C(=O)COc3ccc(Cl)cc3)nc2c1 | inactive
96 | CN(C)CCCNc1nc2sc3c(c2c(=O)n1CCc1ccccc1)CCCCC3 | inactive
97 | COc1ccc(-n2cc(-c3ccc(C)cc3)[n+]3c2SCC3)cc1 | inactive
98 | O=C(NCC1CCCCC1)C1(CC2CC(c3cccc(Br)c3)=NO2)CCNCC1 (configuration not stated) | inactive
99 | Cc1ccc(C(C)C)c(OCc2nn(CC(=O)c3ccc(Cl)cc3)c3[n+]2CCCCC3)c1 | inactive
100 | CCOC(=O)N1C(=O)[C@@](CC)(c2ccccc2)N1C(=O)OCC | inactive
101 | O=C(N/N=C/c1ccc([N+](=O)[O-])o1)c1ccccc1-n1cccc1 | inactive
102 | COC(=O)C1=C(C)N(Cc2ccccc2)C(=NCC(C)C)N[C@H]1c1cccc(C(F)(F)F)c1 | inactive
